Screening results (PubChem)
Pf growth 96h – P. falciparum growth inhibition at 96 hour, primary screen for plastid delayed-death inhibitors | 6.9% of 320,000 active | Potency, µM (titrated, usually from 28.7 µM), for the others: at the highest dose activity change, negative = inhibition, usual class: inhibitors | P. falciparum luciferase reporter growth, 96 h | AID 504834; note: % is set by controls: 0 for no effect and ±100 for the full control effect
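P. falciparum expressing integrated firefly luciferase grown in erythrocytes (2% hematocrit, 0.05% parasitemia final) with compounds for 96 hours at 37 C, 5% CO2. Growth inhibition read as loss of luminescence after adding luciferase detection reagent.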
Vaccinia Venus – inhibitors of vaccinia virus (Venus reporter). Vaccinia virus Venus reporter expression, fluorescence. Potency, µM (titrated, usually from 36.5 µM), inactives show at the highest dose activity change, negative = inhibition, actives largely listed as inhibitors. 0.46% of 330,000 active. AID 720580; calls by dose curve; tested in A549 cells; note: % is set by controls: 0 for no effect and ±100 for the full control effect; nearly all actives have a fitted effect of over 30% in size
VACV mCherry inh – vaccinia inhibition (mCherry reporter). Vaccinia virus mCherry reporter infection, fluorescence. 0.63% of 310,000 active. Potency, µM (top dose mostly 36.5 µM), for inactives: at the highest dose activity change, negative = inhibition, actives largely listed as inhibitors; calls by dose curve; tested in A549 cells; note: % is set by controls: 0 for no effect and ±100 for the full control effect; nearly all actives have a fitted effect of over 35% in size
NS1 function inh – influenza NS1 inhibition | AID 2326 | Potency, µM (highest dose often 46.1 µM), for inactives: top-dose activity, positive = more growth | 0.4% of 270,000 active; calls by dose curve; note: actives are rising curves; nearly all actives have a fitted effect of over 50% in size
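OD600 was taken as the measure of yeast growth restored by compound in an NS1-expressing S. cerevisiae strain. Cells had been washed out of glucose medium and diluted 1:100 into galactose -URA medium, pH 6.0.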
HCV inhibitor – inhibitors of hepatitis C virus infection | Huh7.5.1 HCVcc-Cre infection, luciferase reporter, 44 h | Potency, µM (top dose mostly 41.8 µM), inactives show at the highest dose activity change, negative = inhibition, most hits filed as inhibitors | 3.4% of 340,000 active; note: % is set by controls: 0 for no effect and ±100 for the full control effect
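A cell-based infection assay in which seeded cells (1,000 per well) receive test compound after 4 h, are inoculated with HCVcc-Cre at approximately 0.5 moi, and are incubated 44 h before luminescence detection.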
Pf growth 48h – P. falciparum growth inhibition at 48 hours (one generation) | P. falciparum luciferase growth in erythrocytes, 48 h | Potency, µM (doses to about 28.7 µM), inactives show top-dose activity change, negative = inhibition, usual class: inhibitors | 5.9% of 310,000 active | AID 504832; note: % is set by controls: 0 for no effect and ±100 for the full control effect
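Erythrocytes infected with P. falciparum carrying an integrated firefly luciferase reporter (2% hematocrit, 0.1% parasitemia final) were exposed to compounds in RPMI 1640 with 0.5% Albumax at 37 C, 5% CO2. Growth inhibition was scored as reduced luminescence.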
Numbers without * were called inactive. A selection: hits, their analogues and other compounds. The true share with any hit is near 11%. Unless noted, calls come from the whole dose curve; as a rule, active = well fitted inhibition curve with a large enough effect; inconclusive = small, poorly fitted or top-dose-only effect, or another doubt; inactive = no such curve, though single readings can be large or run the other way. Potency is the fitted concentration of half-maximal effect.

`Cc1cc(=O)[nH]c(N/N=C/c2cc(C)n(CC(F)(F)F)c2C)n1` gave Pf growth 96h inconclusive, NS1 function inh 4.6%, HCV inhibitor -19.0% and Pf growth 48h inconclusive.
Screening CCOC(=O)C1(Cc2ccccc2)CCN(Cc2ccc3cc(NC(C)=O)ccc3n2)CC1 returned Pf growth 96h 4.9%, Vaccinia Venus -3.3%, VACV mCherry inh inactive, NS1 function inh 0.2%, HCV inhibitor -5.0% and Pf growth 48h inconclusive.
CCN(CC)C(=O)CC(c1cc(OC)c(OC)c(OC)c1)c1c(OC)cc(OC)c2ccc(=O)oc12 (stereo not given) was read as Pf growth 96h 11.7µM*, Vaccinia Venus -3.9%, VACV mCherry inh 20.7%, NS1 function inh -6.1%, HCV inhibitor 3.5% and Pf growth 48h 11.7µM*.
CCOCCCn1c(C)nc2c(c1=O)c1nc3ccccc3nc1n2CCC1=CCCCC1 was read as Pf growth 96h 2.62µM*, Vaccinia Venus -10.2%, NS1 function inh inconclusive, HCV inhibitor -1.9% and Pf growth 48h inconclusive.
Screening O=c1c2ccccc2nc2n1CCCCC2 returned Pf growth 96h inconclusive, Vaccinia Venus -14.4%, VACV mCherry inh inactive, NS1 function inh -5.9%, HCV inhibitor 5.1% and Pf growth 48h 61.9%.
For Cc1ccccc1OCCC(=O)OCC(=O)NC(=O)c1ccccc1 the results were Pf growth 96h 44.3%, Vaccinia Venus -8.4%, VACV mCherry inh -9.4%, HCV inhibitor 10.6% and Pf growth 48h -0.6%.
Screening C[C@@H](C(=O)Nc1ccc2ccccc2c1)[C@H]1C[C@]1(C)[C@H](NC(=O)OCc1ccccc1)c1ccccc1 returned Pf growth 96h 10.4µM*, Vaccinia Venus inconclusive, VACV mCherry inh -14.1%, NS1 function inh inconclusive, HCV inhibitor inconclusive and Pf growth 48h inconclusive.
`CCC(CO)Nc1nc2ccc(Cl)cc2c2ccccc12` (stereo not given) gave Pf growth 96h inconclusive, Vaccinia Venus inconclusive, VACV mCherry inh inconclusive, NS1 function inh -5.6%, HCV inhibitor 3.98µM* and Pf growth 48h -48.0%.
CCCCNC(=O)/C(C#N)=C/c1cccnc1 was read as Pf growth 96h -7.7%, Vaccinia Venus -0.5%, VACV mCherry inh inactive, NS1 function inh -9.0%, HCV inhibitor 19.5% and Pf growth 48h -11.4%.
`CN1CCc2c(sc3nc(SCC(=O)N4CCCCC4)n(-c4ccccc4)c(=O)c23)C1` gave Pf growth 96h 3.29µM*, NS1 function inh 25.0%, HCV inhibitor inconclusive and Pf growth 48h 11.7µM*.
Screening Nc1nc(NCC2CCCO2)nc(Nc2ccc(F)cc2)c1[N+](=O)[O-] (stereo not given) returned Pf growth 96h 5.86µM*, Vaccinia Venus -5.1%, VACV mCherry inh -15.8%, NS1 function inh -15.1%, HCV inhibitor -2.4% and Pf growth 48h inconclusive.
Screening COc1cc(C2C3=C(CCCC3=O)Nc3ccc4ncccc4c32)ccc1O (stereo not given) returned Pf growth 96h 29.3%, Vaccinia Venus inconclusive, VACV mCherry inh inconclusive, HCV inhibitor -12.1% and Pf growth 48h -11.9%.
For Cc1ccc(C(=O)Nc2ccccc2-c2ccccc2)cc1S(=O)(=O)Nc1cccc(C)c1C the results were Pf growth 96h 2.4%, Vaccinia Venus inconclusive, VACV mCherry inh -29.4%, NS1 function inh inconclusive, HCV inhibitor 10µM* and Pf growth 48h inconclusive.
`COc1ccc(C(CNC(=O)c2ccc(Cl)c(NC(=O)c3cccs3)c2)N2CCCC2)cc1` (stereo not given) gave Pf growth 96h 8.28µM*, Vaccinia Venus -24.8%, VACV mCherry inh -14.6%, HCV inhibitor inconclusive and Pf growth 48h 10.4µM*.
Cc1cc(C)cc(NC(=S)NN)c1 was read as Pf growth 96h inconclusive, Vaccinia Venus -8.5%, VACV mCherry inh -3.8%, NS1 function inh 5.6%, HCV inhibitor 7.3% and Pf growth 48h inconclusive.
For O=C(Cc1ccc(Cl)cc1)OCc1nnc(-c2ccccc2)o1 the results were Pf growth 96h 13.1%, Vaccinia Venus -17.1%, VACV mCherry inh inactive, NS1 function inh -9.0%, HCV inhibitor 8.0% and Pf growth 48h 14.1%.
